# Measurements reported in the supplement of paper PMC8975748.
# Where a name gives a salt, the structure may show the parent alone.
# System: Saccharomyces cerevisiae BY4741 SeMeCo community
# Experiment: z-score of subpopulation abundance vs DMSO median, subpopulation auxotrophic for LUM; higher = larger share of this subpopulation than in DMSO controls
# Settings: 10 µM; 24 h; SM minimal medium; subpopulation (auxotrophy): LUM
# Procedure, shortened: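 Scoring was based on each subpopulation's abundance, expressed as a z-score against the vehicle-well median. A Saccharomyces cerevisiae BY4741 community with four plasmids, each restoring one auxotrophy and encoding a distinct fluorescent protein, was pre-grown overnight to OD600 1.0, diluted to 0.3, and added at 70 µl to 384-well plates acoustically predosed with library drugs (10 µM final). It then grew 24 h in minimal SM medium before paraformaldehyde fixation and automated confocal microscopy, with single-auxotroph fluorescent strains setting thresholds and autofluorescence correction.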
row,Compound,z-score of subpopulation abundance
1,CCCCCOc1ccc(-c2ccc(-c3ccc(C(=O)N[C@H]4C[C@@H](O)[C@@H](O)NC(=O)[C@@H]5[C@@H](O)[C@@H](C)CN5C(=O)[C@H]([C@@H](C)O)NC(=O)[C@H]([C@H](O)[C@@H](O)c5ccc(O)cc5)NC(=O)[C@@H]5C[C@@H](O)CN5C(=O)[C@H]([C@@H](C)O)NC4=O)cc3)cc2)cc1,9.08
2,Cc1ccnc(NS(=O)(=O)c2ccc(N)cc2)n1 [Sulfamerazine],0.98
3,O=C(O)c1cc(-c2ccc(F)cc2F)ccc1O [Diflunisal],-1.08
4,C[C@@H]1[C@H](O)[C@@H](C)/C=C/C=C/C=C/C=C/C=C/C=C/C=C/[C@H](O[C@@H]2O[C@H](C)[C@@H](O)[C@H](N)[C@@H]2O)C[C@@H]2O[C@](O)(C[C@@H](O)C[C@@H](O)[C@H](O)CC[C@@H](O)C[C@@H](O)CC(=O)O[C@H]1C)C[C@H](O)[C@H]2C(=O)O [Amphotericin B],29.1
5,CO/N=C(\C(=O)N[C@@H]1C(=O)N2C(C(=O)O)=CCS[C@H]12)c1csc(N)n1 [Ceftizoxime sodium],-1.27
6,COC1C(O)CC(=O)OC(C)CC=CC=CC(OC2CCC(N(C)C)C(C)O2)C(C)CC(CC=O)C1OC1OC(C)C(OC2CC(C)(O)C(O)C(C)O2)C(N(C)C)C1O (stereo not given) [Spiramycin],-0.43
7,CC(C)(O/N=C(\C(=O)N[C@@H]1C(=O)N2C(C(=O)[O-])=C(C[n+]3ccccc3)CS[C@H]12)c1csc(N)n1)C(=O)O [Ceftazidime],0.05
8,C[C@@H]1C/C=C/C=C/C=C/C=C/[C@H](O[C@@H]2O[C@H](C)[C@@H](O)[C@H](N)[C@@H]2O)C[C@@H]2O[C@](O)(C[C@@H](O)C[C@H]3O[C@@H]3/C=C/C(=O)O1)C[C@H](O)[C@H]2C(=O)O [Natamycin],14.5
9,COCCCN1CCC(NC(=O)c2cc(Cl)c(N)c3c2OCC3)CC1 [Prucalopride],-0.29
10,CCOc1cc(NC(C)=O)ccc1C(=O)OC [Ethopabate],0.24
11,CCCSc1ccc2[nH]c(NC(=O)OC)nc2c1 [Albendazole],-0.08
12,CN(C)CCN1C(=O)c2cccc3cc(N)cc(c23)C1=O [Amonafide],0.44
13,COc1ccnc(C[S+]([O-])c2nc3cc(OC(F)F)ccc3[nH]2)c1OC (stereo not given) [Pantoprazole sodium],0
14,CCOC(=O)C1=C(COCCN)NC(C)=C(C(=O)OC)C1c1ccccc1Cl (stereo not given) [Amlodipine Besylate],-4.74
15,COc1cc(N)c(Cl)cc1C(=O)NC1CCN(CCCOc2ccc(F)cc2)CC1OC (stereo not given) [Cisapride],-0.18
16,COc1ccc2[nH]c([S+]([O-])Cc3ncc(C)c(OC)c3C)nc2c1 (stereo not given) [Omeprazole],0.62
17,O=C1CCc2cc(OCCCCc3nnnn3C3CCCCC3)ccc2N1 [Cilostazol],-0.52
18,O=c1ccn(C2CC(O)C(CO)O2)c(=O)[nH]1 (stereo not given) [2-deoxyuridine],0.23
19,NC12CC3CC(CC(C3)C1)C2 [Amantadine HCl],-0.72
20,CO/N=C(\C(=O)N[C@@H]1C(=O)N2C(C(=O)OCOC(=O)C(C)(C)C)=C(/C=C\c3scnc3C)CS[C@H]12)c1csc(N)n1 [Cefditoren Pivoxil],1.12
21,O=C1c2cccc3c2[C@H](CCC3)CN1[C@@H]1CN2CCC1CC2 [Palonosetron HCl],-0.02
22,CCCOc1ccc2[nH]c(NC(=O)OC)nc2c1 [Oxibendazole],0.95
23,C[C@]12CC[C@@H]3c4ccc(O)cc4CC[C@H]3[C@@H]1CC[C@@H]2OC(=O)CCC1CCCC1 [Estradiol Cypionate],0.29
24,COc1ccc2c(c1)c(CC(=O)O)c(C)n2C(=O)c1ccc(Cl)cc1 [Indomethacin],0.47
25,O=C(O)Cc1ccccc1Nc1c(Cl)cccc1Cl [Diclofenac Diethylamine],-1.21
26,Clc1ccccc1C(c1ccccc1)(c1ccccc1)n1ccnc1 [Clotrimazole],5.41
27,C[C@@H](O)[C@H]1C(=O)N2C(C(=O)OCOC(=O)C(C)(C)C)=C(SC3CN(C4=NCCS4)C3)[C@H](C)[C@H]12 [Tebipenem Pivoxil],0.09
28,NC(=O)Cc1cccc(C(=O)c2ccccc2)c1N [Nepafenac],0.29
29,CN1C2CCCC1CC(NC(=O)c1nn(C)c3ccccc13)C2 (stereo not given) [Granisetron],-0.48
30,CN(C)C[C@@H]1CCn2cc(c3ccccc32)C2=C(C(=O)NC2=O)c2cn(c3ccccc23)CCO1,0.63
